Data published in PubChem BioAssay AID1159580 (chemical genetic matrix, 2015).
About 2,000 (36%) of roughly 5,500 compounds were called active. Inconclusive results (about 18%) are left out. No stated cut-off is given here; in the data, active means normalized growth mostly below about 0.91 (no sharp cut-off); inconclusive means no clear call, values can overlap the other calls; inactive means mostly above about 0.92. This is one part of the list.

Assay: chemical genetic growth profiling, strain panel (AID 1159580);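 further: tested at 20 µM; growth read once vehicle control cultures reached saturation at 30 °C; 1 = growth at the plate median or of vehicle wells; lower values mean less growth of the strain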
Conditions: growth OD
[1] = S. cerevisiae deletion strains, locus YBR021W, strain FUR4, hits give low values
[2] = S. cerevisiae deletion strains, locus YBR229C, strain ROT2, hits give low values
[3] = S. cerevisiae deletion strains, locus YCL029C, strain bik1, hits give low values
[4] = S. cerevisiae deletion strains, locus YDL035C, strain GPR1, hits give low values
[5] = S. cerevisiae deletion strains, locus YDL074C, strain BRE1, hits give low values
[6] = S. cerevisiae deletion strains, locus YDL101C, strain DUN1, hits give low values
[7] = S. cerevisiae deletion strains, locus YDL185W, strain tfp1, hits give low values
[8] = S. cerevisiae deletion strains, locus YDL192W, strain arf1, hits give low values
[9] = S. cerevisiae deletion strains, locus YDR101C, strain arx1, hits give low values
[10] = S. cerevisiae deletion strains, locus YDR162C, strain NBP2, hits give low values
[11] = S. cerevisiae deletion strains, locus YDR318W, strain mcm21, hits give low values
[12] = S. cerevisiae deletion strains, locus YDR388W, hits give low values
[13] = S. cerevisiae deletion strains, locus YDR502C, strain sam2, hits give low values
[14] = S. cerevisiae deletion strains, locus YEL061C, strain CIN8, hits give low values
[15] = S. cerevisiae deletion strains, locus YER110C, hits give low values
[16] = S. cerevisiae deletion strains, locus YER155C, strain BEM2, hits give low values
[17] = S. cerevisiae deletion strains, locus YER167W, strain BCK2, hits give low values
[18] = S. cerevisiae deletion strains, locus YGL078C, strain dbp3, hits give low values
[19] = S. cerevisiae deletion strains, locus YGL086W, strain mad1, hits give low values
[20] = S. cerevisiae deletion strains, locus YGL248W, strain PDE1, hits give low values
[21] = S. cerevisiae deletion strains, locus YGR135W, strain pre9, hits give low values
[22] = S. cerevisiae deletion strains, locus YGR229C, strain SMI1, hits give low values
[23] = S. cerevisiae deletion strains, locus YGR252W, strain gcn5, hits give low values
[24] = S. cerevisiae deletion strains, locus YHR030C, strain SLT2, hits give low values
[25] = S. cerevisiae deletion strains, locus YHR079C, strain IRE1 (second series), hits give low values
[26] = S. cerevisiae deletion strains, locus YHR094C, strain hxt1, hits give low values
[27] = S. cerevisiae deletion strains, locus YHR129C, strain ARP1, hits give low values
[28] = S. cerevisiae deletion strains, locus YHR200W, strain rpn10, hits give low values
[29] = S. cerevisiae deletion strains, locus YIL066C, strain RNR3, hits give low values
[30] = S. cerevisiae deletion strains, locus YIL073C, strain SPO22, hits give low values
[31] = S. cerevisiae deletion strains, locus YIL125W, strain kgd1, hits give low values
[32] = S. cerevisiae deletion strains, locus YIR030C, strain dcg1, hits give low values
[33] = S. cerevisiae deletion strains, locus YJL095W, strain BCK1, hits give low values
[34] = S. cerevisiae deletion strains, locus YJL134W, strain LCB3, hits give low values
[35] = S. cerevisiae deletion strains, locus YJL168C, strain set2, hits give low values
[36] = S. cerevisiae deletion strains, locus YJL187C, strain SWE1 (second series), hits give low values
[37] = S. cerevisiae deletion strains, locus YJR043C, strain POL32, hits give low values
[38] = S. cerevisiae deletion strains, locus YKL009W, strain mrt4, hits give low values
[39] = S. cerevisiae deletion strains, locus YKL068W, hits give low values
[40] = S. cerevisiae deletion strains, locus YKL085W, strain MDH1 (second series), hits give low values
[41] = S. cerevisiae deletion strains, locus YKL085W, strain MDH1, hits give low values
[42] = S. cerevisiae deletion strains, locus YKL190W, strain CNB1, hits give low values
[43] = S. cerevisiae deletion strains, locus YKR001C, strain vps1, hits give low values
[44] = S. cerevisiae deletion strains, locus YLR039C, strain RIC1, hits give low values
[45] = S. cerevisiae deletion strains, locus YLR058C, strain SHM2, hits give low values
[46] = S. cerevisiae deletion strains, locus YLR102C, strain apc9, hits give low values
[47] = S. cerevisiae deletion strains, locus YLR262C, strain YPT6, hits give low values
[48] = S. cerevisiae deletion strains, locus YLR268W, strain sec22, hits give low values
[49] = S. cerevisiae deletion strains, locus YLR330W, strain CHS5, hits give low values
[50] = S. cerevisiae deletion strains, locus YLR342W, strain FKS1 (second series), hits give low values
[51] = S. cerevisiae deletion strains, locus YLR371W, strain rom2, hits give low values
[52] = S. cerevisiae deletion strains, locus YLR418C, strain cdc73, hits give low values
[53] = S. cerevisiae deletion strains, locus YML016C, strain PPZ1, hits give low values
[54] = S. cerevisiae deletion strains, locus YML032C, strain rad52, hits give low values
[55] = S. cerevisiae deletion strains, locus YML124C, strain tub3, hits give low values
[56] = S. cerevisiae deletion strains, locus YMR078C, strain ctf18, hits give low values
[57] = S. cerevisiae deletion strains, locus YMR223W, strain ubp8, hits give low values
[58] = S. cerevisiae deletion strains, locus YMR307W, strain GAS1, hits give low values
[59] = S. cerevisiae deletion strains, locus YNL067W, strain RPL9B, hits give low values
[60] = S. cerevisiae deletion strains, locus YNL233W, strain BNI4, hits give low values
[61] = S. cerevisiae deletion strains, locus YNL250W, strain rad50, hits give low values
[62] = S. cerevisiae deletion strains, locus YNL271C, strain bni1, hits give low values
[63] = S. cerevisiae deletion strains, locus YNL298W, strain CLA4, hits give low values
[64] = S. cerevisiae deletion strains, locus YNL307C, strain MCK1, hits give low values
[65] = S. cerevisiae deletion strains, locus YNL322C, strain KRE1, hits give low values
[66] = S. cerevisiae deletion strains, locus YNR052C, strain pop2, hits give low values
[67] = S. cerevisiae deletion strains, locus YOL006C, strain TOP1, hits give low values
[68] = S. cerevisiae deletion strains, locus YOL012C, strain htz1
[69] = S. cerevisiae deletion strains, locus YOL147C, strain pex11, hits give low values
[70] = S. cerevisiae deletion strains, locus YOR061W, strain CKA2, hits give low values
[71] = S. cerevisiae deletion strains, locus YOR069W, strain VPS5, hits give low values
[72] = S. cerevisiae deletion strains, locus YOR136W, strain idh2, hits give low values
[73] = S. cerevisiae deletion strains, locus YOR144C, strain elg1, hits give low values
[74] = S. cerevisiae deletion strains, locus YOR184W, strain ser1, hits give low values
[75] = S. cerevisiae deletion strains, locus YOR316C, strain cot1, hits give low values
[76] = S. cerevisiae deletion strains, locus YPR119W, strain clb2, hits give low values
[77] = S. cerevisiae deletion strains, locus YPR141C, strain kar3, hits give low values
[78] = S. cerevisiae deletion strains, locus YPR163C, strain tif3, hits give low values
[79] = S. cerevisiae deletion strains, locus YPR167C, strain met16, hits give low values
[80] = S. cerevisiae deletion strains, strain wtn01, hits give low values

Measured: normalized growth

NC(N)=NCCC[C@@H](NC(=O)[C@@H](N)Cc1ccc(O)cc1)C(=O)O
inactive: [1] 1.01 | [2] 1.01 | [3] 1.01 | [4] 1.02 | [5] 1.01 | [6] 1 | S. cerevisiae deletion strains, locus YDL134C, strain PPH21, hits give low values 1.01 | [7] 1.01 | [8] 1.01 | [9] 0.996 | S. cerevisiae deletion strains, locus YDR150W, strain NUM1, hits give low values 1.01 | [10] 1 | [11] 1.01 | [12] 1.01 | [13] 1.02 | [14] 1.01 | [15] 1.02 | [16] 1.01 | [17] 1.01 | [18] 1.01 | [19] 1 | [20] 1.01 | S. cerevisiae deletion strains, locus YGR078C, strain PAC10, hits give low values 0.996 | [21] 1.01 | [22] 0.997 | [23] 0.99 | [24] 1.01 | [25] 1.01 | [26] 1.01 | [27] 1 | [28] 1.01 | [29] 1.01 | [30] 1.03 | [31] 1.01 | [32] 1.01 | [33] 0.996 | [34] 1.01 | [35] 1.01 | [36] 1.01 | [37] 1.01 | [38] 0.997 | [39] 1.01 | [40] 1.01 | [41] 1.01 | [42] 1.01 | [43] 0.993 | [44] 1.03 | [45] 1.01 | [46] 1.01 | [47] 0.992 | [48] 1.01 | [49] 1.01 | [50] 1.02 | [51] 1.01 | [52] 1.02 | [53] 1 | [54] 1.02 | [55] 1.01 | [56] 1.01 | [57] 1.01 | [58] 0.979 | [59] 1.01 | S. cerevisiae deletion strains, locus YNL153C, strain GIM3, hits give low values 0.993 | [60] 1.01 | [61] 0.998 | [62] 1.01 | [63] 1.01 | [64] 1.01 | [65] 1.01 | [66] 1.02 | [67] 1.03 | [68] 1.88 | [69] 1.01 | [70] 1.01 | [71] 1.01 | [72] 1 | [73] 1.01 | [74] 1.01 | [75] 1.01 | S. cerevisiae deletion strains, locus YPL055C, strain LGE1, hits give low values 1 | [76] 1.01 | [77] 1.01 | [78] 1.02 | [79] 1.01 | [80] 0.999 | S. cerevisiae strains, strain wild type, hits give low values 1

NC(N)=NCCCC(NC(=O)C(N)Cc1ccc(O)cc1)C(=O)O (stereo not drawn)
active: [1] 1.25 [resistant]
inactive: S. cerevisiae deletion strains, locus YAL013W, strain DEP1, hits give low values 1.03 | [2] 0.998 | [3] 0.969 | [4] 1.04 | [5] 1.03 | [6] 0.989 | [7] 0.962 | [8] 0.994 | [9] 0.989 | [10] 1.02 | [11] 0.991 | [12] 0.989 | [13] 0.987 | [14] 0.988 | [15] 0.971 | [16] 0.99 | [17] 1.01 | [18] 1 | [19] 0.981 | [20] 0.997 | [21] 1 | [22] 1.05 | [23] 1.23 | [24] 0.994 | [25] 0.968 | [26] 0.985 | [27] 0.99 | [28] 0.981 | [29] 1.01 | [30] 0.924 | [31] 0.995 | [32] 0.996 | [33] 0.988 | [34] 0.992 | [35] 0.989 | [36] 0.99 | [37] 1.08 | [38] 0.938 | [39] 0.968 | [40] 0.988 | [41] 0.988 | [42] 0.993 | [43] 0.982 | [44] 1 | [45] 0.991 | [46] 0.972 | [47] 1 | [48] 0.97 | [49] 0.988 | [50] 1.05 | [51] 0.99 | [52] 1.07 | [53] 0.992 | [54] 0.996 | [55] 0.995 | [56] 0.997 | [57] 1.03 | S. cerevisiae deletion strains, locus YMR263W, strain SAP30, hits give low values 0.983 | [58] 1.31 | [59] 0.968 | [60] 1 | [61] 0.951 | [62] 1 | [63] 0.995 | [64] 0.985 | [65] 1 | [66] 0.976 | [67] 1.04 | [68] 1.32 | [69] 0.991 | [70] 0.988 | [71] 0.989 | [72] 0.978 | [73] 0.995 | [74] 0.984 | [75] 0.979 | [76] 0.988 | [77] 0.969 | [78] 1 | [79] 0.997 | [80] 0.964
